# Measured values: the supplement of paper PMC6992640
# ± gives the standard deviation of the averaged measurements.
# Columns and labels:
# Test in all cases: cell viability (% of vehicle); higher = less cytotoxic
# HCI01 [1] = cells of a triple-negative basal-like breast cancer xenograft; settings: 1 µM; 72 h
# UCD52 [2] = cells of a triple-negative basal-like breast cancer xenograft; settings: 1 µM; 72 h
# WHIM2 [3] = cells of a triple-negative basal-like breast cancer xenograft; settings: 1 µM; 72 h
# WHIM30 [4] = cells of a triple-negative basal-like breast cancer xenograft; settings: 1 µM; 72 h
# HCI01 [5] = settings: 10 µM; 72 h
# HCI03 = cells of an ER-positive luminal breast cancer xenograft; settings: 10 µM; 72 h
# HCI09 = cells of a triple-negative luminal androgen receptor type breast cancer xenograft; settings: 10 µM; 72 h
# HCI11 = cells of an ER-positive luminal breast cancer xenograft; settings: 10 µM; 72 h
# HCI13 = cells of an ER-positive luminal breast cancer xenograft; settings: 10 µM; 72 h
# HCI16 = cells of a triple-negative basal-like breast cancer xenograft; settings: 10 µM; 72 h
# UCD52 [6] = settings: 10 µM; 72 h
# WHIM2 [7] = settings: 10 µM; 72 h
# WHIM30 [8] = settings: 10 µM; 72 h
Compound,cell viability (HCI01 [1]),cell viability (UCD52 [2]),cell viability (WHIM2 [3]),cell viability (WHIM30 [4]),cell viability (HCI01 [5]),cell viability (HCI03),cell viability (HCI09),cell viability (HCI11),cell viability (HCI13),cell viability (HCI16),cell viability (UCD52 [6]),cell viability (WHIM2 [7]),cell viability (WHIM30 [8])
C=CC(=O)N1CCC(Oc2cc3c(Nc4ccc(Cl)c(Cl)c4F)ncnc3cc2OC)CC1 [Poziotinib],62.3,36.5,32.9,50.7,39.4 ± 14,48.7,47.1 ± 2.5,48,34.2 ± 4.1,66.1,44.2 ± 4.5,50.5 ± 5.6,35.8 ± 10
COC(=O)C12CCC(C)(C)CC1C1C(=O)C=C3C4(C)C=C(C#N)C(=O)C(C)(C)C4CCC3(C)C1(C)CC2 (stereo unspecified) [Bardoxolone methyl],145,60.9,59.9,65.3,28.5 ± 3.9,33.9,23.1 ± 1.8,23.2,31.5 ± 3,30.4,24.6 ± 1,34.2 ± 5.5,26.8 ± 1.1
CN(C)CC=CC(=O)Nc1cc2c(Nc3ccc(F)c(Cl)c3)ncnc2cc1OC1CCOC1.O=C(O)C=CC(=O)O.O=C(O)C=CC(=O)O (stereo unspecified) [Afatinib dimaleate],85.2,32.7,57.8,56,35.3 ± 3,53.8,35.2 ± 4.2,32.5,32.4 ± 2.1,30.7,40.1 ± 7.4,41.1 ± 4.1,54.6 ± 7
C=C(c1ccc(C(=O)O)cc1)c1cc2c(cc1C)C(C)(C)CCC2(C)C [Bexarotene],106,107,91.9,142,60.2 ± 32,85.9,98.5 ± 3.8,100,54.3 ± 2.4,84.7,98 ± 14,44.8 ± 14,93.8 ± 4.4
C#Cc1cccc(Nc2ncnc3cc(OCCOC)c(OCCOC)cc23)c1 [Erlotinib],62.6,59.8,53.7,65,79.4 ± 26,73.6,63.7 ± 8.2,74.2,72.7 ± 3.5,81.1,67.82 ± 0.58,47.9 ± 9,107 ± 4.9
CCCCCCCCOc1ccccc1C(=O)Nc1ccc(C(=O)OCC[N+](C)(CC)CC)cc1.[Br-] [Otilonium Bromide],91.3,100,105,90.7,51.9 ± 1.6,110,37.4 ± 9.3,77.9,42.9 ± 2.6,81.7,63.47 ± 0.62,37.7 ± 9.5,98.3 ± 10
COc1ccc2c(O[C@H]3CC4C(=O)N(C)CCCC/C=C\[C@H]5C[C@@]5(C(=O)NS(=O)(=O)C5CC5)NC(=O)[C@@H]4C3)cc(-c3nc(C(C)C)cs3)nc2c1C (stereo partly specified) [Simeprevir],104,90.4,106,86.7,29.8 ± 3.8,39.5,20.8 ± 2.6,72.7,38.5 ± 3.4,28.7,32.64 ± 0.11,39 ± 3.6,28.5 ± 2.1
Cc1cc(Nc2ncc(Cl)c(Nc3ccccc3S(=O)(=O)C(C)C)n2)c(OC(C)C)cc1C1CCNCC1,76.4,45.8,63.1,47.9,34.4 ± 7.6,37.8,17.5 ± 1.3,29.3,27.6 ± 17,44.6,24.86 ± 0.13,45.5 ± 4.4,29.3 ± 1.2
Cc1ccc(C(=O)N(CCCN)C(c2nc3cc(Cl)ccc3c(=O)n2Cc2ccccc2)C(C)C)cc1 (stereo unspecified),98.7,47.7,62.5,78,34.6 ± 0.75,41.2,22.4 ± 2.7,56.8,38.3 ± 4,45.5,122 ± 8.3,34.8 ± 0.98,39.8 ± 4
COC(=O)C1=C(C)NC(C)=C(C(=O)OC2CCCN(Cc3ccccc3)C2)C1c1cccc([N+](=O)[O-])c1.Cl (stereo unspecified) [Benidipine HCl],96.3,88.8,105,93.7,82.1 ± 16,68.3,27.9 ± 14,83.2,36.2 ± 7.7,87.5,51.4 ± 7.1,31.1 ± 6.1,64 ± 4.1
Cc1nc(NC(=O)N2CCCC2C(N)=O)sc1-c1ccnc(C(C)(C)C(F)(F)F)c1 (stereo unspecified),74,64.7,54.9,83.3,85.7 ± 9.2,45.8,28.8 ± 5.1,75.9,44.2 ± 6.9,93.6,38.5 ± 2.5,65.6 ± 19,65.9 ± 2
Cc1cccc(CN2CCN(C(c3ccccc3)c3ccc(Cl)cc3)CC2)c1.Cl.Cl (stereo unspecified) [Meclizine 2HCl],136,93.4,98,99.5,85.9 ± 7.1,57.9,74 ± 12,67.4,52.7 ± 10,91.8,44 ± 6.2,71.6 ± 13,45.4 ± 6.8
CC(=O)c1cc2c(o1)C(=O)c1ccccc1C2=O [Napabucasin],30.1,29.6,50.3,33.9,54.9 ± 23,54.2,29.1 ± 9.1,21.8,46.9 ± 9.2,58.7,40.3 ± 7.5,72.4 ± 12,45.1 ± 7.3
CC(C)C(=O)OCC(=O)[C@@]12O[C@H](C3CCCCC3)O[C@@H]1C[C@H]1[C@@H]3CCC4=CC(=O)C=C[C@]4(C)[C@H]3[C@@H](O)C[C@@]12C [Ciclesonide],115,127,81.6,145,67.6 ± 23,76.3,50.6 ± 24,90.1,48.9 ± 2.2,122,46.7 ± 24,36 ± 1.9,100 ± 16
CCCCc1oc2ccc(NS(C)(=O)=O)cc2c1C(=O)c1ccc(OCCCN(CCCC)CCCC)cc1 [Dronedarone],98.7,81.4,91.8,79.8,32.4 ± 2,40.7,22.2 ± 1.3,90.5,35.6 ± 0.56,32.7,29.7 ± 2.9,41.3 ± 5.4,38.6 ± 2.7
Cl.Cl.Fc1ccc(C(c2ccc(F)cc2)N2CCN(CC=Cc3ccccc3)CC2)cc1 [Flunarizine 2HCl],106,94.1,101,88.9,106 ± 20,82.4,82.2 ± 42,96.5,75.4 ± 9.1,106,46.7 ± 2.5,38.9 ± 12,87.3 ± 8.5
CCN(CC)CCCC(C)Nc1ccnc2cc(Cl)ccc12.O=P(O)(O)O.O=P(O)(O)O (stereo unspecified) [Chloroquine diphosphate],88.7,68.5,77.4,81.2,75.4 ± 4.4,93.1,95.5 ± 18,88.4,142 ± 20,102,72.7 ± 0.86,71.2 ± 17,74.46 ± 0.26
COc1cc2c(Oc3ccc(NC(=O)C4(C(=O)Nc5ccc(F)cc5)CC4)cc3F)ccnc2cc1OCCCN1CCOCC1,89.1,48.2,71.2,70.2,35.4 ± 4.4,55,65.7 ± 32,52.7,60.2 ± 6.2,48,28 ± 2.1,50.1 ± 11,64.8 ± 15
COc1cc2nccc(Oc3ccc(NC(=O)Nc4cc(C)on4)c(Cl)c3)c2cc1OC [Tivozanib (AV-951)],91,61.4,94.3,85.1,85.4 ± 37,80,67 ± 50,75.1,60.9 ± 7.7,69.7,81.1 ± 22,61.7 ± 18,57.6 ± 2.1
CC(C)C[C@H](NC(=O)[C@H](Cc1ccccc1)NC(=O)c1cnccn1)B(O)O [Bortezomib],32.8,21.6,24.9,24,–,–,–,–,–,–,–,–,–
CCCCCCCCCCCC1=C(O)C(=O)C=C(O)C1=O [Embelin],92.8,86.8,93.5,85.6,75.6 ± 18,97.1,22.8 ± 1.3,54.1,86.3 ± 2.1,92.7,72.3 ± 5.4,77.1 ± 2.9,70.1 ± 13
Cl.OC(CNCC(O)C1CCc2cc(F)ccc2O1)C1CCc2cc(F)ccc2O1 (stereo unspecified) [Nebivolol],91.1,92.3,91.5,103,75.3 ± 2.5,87.2,86.8 ± 8.1,87.2,94.2 ± 18,64.9,38.43 ± 0.34,40.5 ± 9.2,81 ± 2.3
CCN(CC)CCNC(=O)c1c(C)[nH]c(C=C2C(=O)Nc3ccc(F)cc32)c1C.O=C(O)CC(O)C(=O)O [Sunitinib malate],73.4,64.6,96,69.2,37.7 ± 18,73.6,11.3 ± 0.53,111,58.1 ± 1.6,128,15.3 ± 1.1,31.7 ± 12,41.7 ± 11
CS(=O)(=O)CCNCc1ccc(-c2ccc3ncnc(Nc4ccc(OCc5cccc(F)c5)c(Cl)c4)c3c2)o1.Cc1ccc(S(=O)(=O)O)cc1.Cc1ccc(S(=O)(=O)O)cc1 [Lapatinib Ditosylate],71.7,57.1,56.2,61.1,49.51 ± 0.1,45.4,36.3 ± 18,67.8,42.39 ± 0.3,61.8,28.1 ± 1.9,37.7 ± 3,47.4 ± 4
CN(C)c1ccc(C(=C2C=CC(=[N+](C)C)C=C2)c2ccc(N(C)C)cc2)cc1.[Cl-] [Crystal Violet],74.7,61.1,51.2,40.8,28.8 ± 4.1,48.9,26.9 ± 4.8,28.1,24.73 ± 0.16,56.7,29.6 ± 3.3,46.7 ± 15,36.8 ± 2.2
Clc1ccc(C(Cn2ccnc2)OCc2c(Cl)cccc2Cl)c(Cl)c1.O=[N+]([O-])O (stereo unspecified) [Isoconazole nitrate],123,112,126,105,57.9 ± 28,119,25.8 ± 3.4,101,54.2 ± 8.2,140,44.1 ± 5.8,52.1 ± 6.9,100 ± 2.2
CNC(=O)c1cc(Oc2ccc(NC(=O)Nc3ccc(Cl)c(C(F)(F)F)c3)c(F)c2)ccn1 [Regorafenib],103,80.7,99.6,89.9,22.5 ± 4.2,48,13.2 ± 3.8,43.5,83.1 ± 5.7,39.7,117 ± 4.5,30.6 ± 7.5,44.9 ± 1.4
CCN1CCN(Cc2ccc(Nc3ncc(F)c(-c4cc(F)c5nc(C)n(C(C)C)c5c4)n3)nc2)CC1.CS(=O)(=O)O,83.9,46.7,130,52.6,87.8 ± 54,136,83 ± 14,135,71.6 ± 8.8,116,26.16 ± 0.13,30.4 ± 14,80.6 ± 5.5
CN(C)c1ccc(O)c2c1CC1CC3C(N(C)C)C(=O)C(C(N)=O)=C(O)C3(O)C(=O)C1=C2O.Cl (stereo unspecified) [Minocycline HCl],103,100,91.2,102,68.2 ± 8.5,59.2,55.8 ± 58,52.6,78.7 ± 12,96.5,70.7 ± 4.3,82.8 ± 14,81.8 ± 11
CC(C)(C)NC(=O)C1CC2CCCCC2CN1CC(O)C(Cc1ccccc1)NC(=O)C(CC(N)=O)NC(=O)c1ccc2ccccc2n1.CS(=O)(=O)O (stereo unspecified) [Saquinavir mesylate],96.9,89.5,105,99.4,101 ± 20,104,57.7 ± 51,95.3,38.63 ± 0.17,63.8,50.4 ± 0.71,36.3 ± 2.6,103 ± 3.5
